# Shown are actives, neighbours in structure and some others; about 1.4% of the full set was active somewhere.
# S1P2 blocker = blocks the human S1P2 receptor; cell-based S1P2 antagonist assay, inhibition at 5 uM; inhibition, % at 5 µM; 97,000 tested, 0.21% active; in the data active means inhibition above about 45%;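 further: CRE beta-lactamase reporter cells expressing human S1P2 stimulated with S1P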
# PTPN22 inh 2 = LYP (human) phosphatase inhibition. inhibition, % at 2 µM. 96,000 tested, 0.21% active. Q9Y2R2. recombinant LYP catalytic domain, DiFMUP fluorescence;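 active means inhibition at 2 µM at or above a set limit, the screen mean plus 3 SD, cut at about 24% in these data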
# S1P2 agonist = agonists of human S1P2 receptor. activation, % at 4.5 µM. O95136. S1P2-expressing cell line, agonist reporter read-out. 97,000 tested, 0.46% active; in the data active means activation above about 16%
# GALR2 antag = GALR2 (human) receptor antagonism. GALR2-expressing cells, antagonist mode. inhibition, % at 4 µM. 140,000 tested, 0.39% active. AID 828;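 further: cells stimulated with galanin 1-16 at roughly its EC80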
# Target sequence (O43603 whole entry, looked up): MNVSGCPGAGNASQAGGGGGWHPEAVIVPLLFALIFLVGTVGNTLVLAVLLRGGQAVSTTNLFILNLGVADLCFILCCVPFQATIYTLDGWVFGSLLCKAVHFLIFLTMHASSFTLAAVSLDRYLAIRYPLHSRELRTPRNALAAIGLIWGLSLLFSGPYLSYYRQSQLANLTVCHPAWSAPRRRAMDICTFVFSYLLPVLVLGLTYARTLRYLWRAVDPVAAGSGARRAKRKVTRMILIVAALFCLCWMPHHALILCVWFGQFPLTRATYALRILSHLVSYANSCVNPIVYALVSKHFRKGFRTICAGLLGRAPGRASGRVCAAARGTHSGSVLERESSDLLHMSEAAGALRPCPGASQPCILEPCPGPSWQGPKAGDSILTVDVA
# GALR2 ag = GALR2 (human) receptor agonism; O43603; GALR2-expressing cells, agonist activation read-out; activation, % (no concentration beside the values); 140,000 tested, 0.48% active; in the data active means activation above about 5%, passing the limit was not always enough
# LYP act = increases human PTPN22 phosphatase activity | Q9Y2R2 | recombinant LYP, DiFMUP fluorescence; 0 = plate median, 100 = signal doubled | activation, % at 2 µM | 96,000 tested, 0.11% active;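 active means activation at 2 µM above a set limit, the mean plus 5 SD, cut at about 37% in these data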
# GALR2 agon conf = GALR2 (human) agonism confirmed. shares compounds with GALR2 ag. GALR2-expressing cells, agonist activation. activation, % at 5.6 µM. 460 tested, 10% active; in the data active means activation above about 8.4%
# BLA act counter = activates beta-lactamase reporter in GALR2 agonist counterscreen; shares compounds with GALR2 ag; CHO NFAT-bla reporter, beta-lactamase FRET activation; activation, % at 5.6 µM; 460 tested, 10% active;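 active means activation above the screen-wide mean activation plus 3 SD, cut at about 8% in these data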
# GALR2 blk conf = confirmation of human galanin receptor 2 (GALR2) antagonists. inhibition, % at 4 µM. AID 866. 480 tested, 60% active. GALR2-expressing cells, antagonist mode, inhibition. shares compounds with GALR2 antag;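 further: cells stimulated with galanin at about its EC80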
# BLA inhib ctr = inhibits beta-lactamase reporter in GALR2 antagonist counterscreen; shares compounds with GALR2 antag; CHO NFAT-BLA reporter, beta-lactamase FRET, thapsigargin-stimulated; inhibition, % at 4.2 µM; 480 tested, 36% active; AID 867;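 active means inhibition above the mean inhibition across tested compounds plus 3 SD, cut at about 27% in these data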
# A number is an active result; 0 = inactive; - = not tested or not shown. Unless noted, no stated cut-off is given here; in the data, active means inhibition above about 27%; inactive means the rest.
SMILES,S1P2 blocker,PTPN22 inh 2,S1P2 agonist,GALR2 antag,GALR2 ag,LYP act,others
CCCNC(=O)c1c(N)n(Cc2ccco2)c2nc3ccccc3nc12,0,0,0,0,18,0,GALR2 agon conf=0;BLA act counter=11
COc1ccc(C(CC(=O)N2CCC3(CC2)OCCO3)NS(=O)(=O)c2ccc(C)cc2)cc1 (stereo not given),0,0,0,0,0,0,
COc1cc(CN2CCN(c3cc(C)ccc3C)CC2)ccc1O,0,0,0,0,49,0,GALR2 agon conf=0;BLA act counter=0
CC1CCC/C=C/C2CC(O)CC2C(O)/C=C/C(=O)O1 (stereo not given),0,0,0,46,0,0,GALR2 blk conf=62;BLA inhib ctr=0
COC(=O)C1CN(C#N)N(c2ccc(Cl)cc2)C12c1ccccc1-c1ccccc12 (stereo not given),79,0,0,78,0,0,GALR2 blk conf=87;BLA inhib ctr=92
COCCCNC(=O)c1c(NC(=O)c2ccco2)n(Cc2ccccc2)c2nc3ccccc3nc12,0,0,0,0,0,0,GALR2 agon conf=0;BLA act counter=0
Cc1cc(C)c(S(=O)(=O)NCC2CCC(C(=O)N3CCC4(CC3)OCCO4)CC2)c(C)c1 (stereo not given),0,0,0,0,0,0,
COc1cccc(CCNCc2ccc(SC)cc2)c1,-,-,-,0,0,-,
CCOC(=O)N1CCC(NC(=O)CCc2nc(C3=CCN(C)CC3)no2)CC1,0,0,0,0,0,0,
Cc1ccc(C2=NC(C)(C)N3C2C3c2ccc([N+](=O)[O-])cc2)cc1 (stereo not given),-,-,-,0,10,-,GALR2 agon conf=0;BLA act counter=0
CCCCNC(=O)c1c(N)n(CCCOC)c2nc3ccccc3nc12,-,-,-,0,9.4,-,GALR2 agon conf=0;BLA act counter=14
O=C(c1ccccc1)C(CN1CCCC1)c1ccccc1 (stereo not given),-,-,-,30,0,-,GALR2 blk conf=29;BLA inhib ctr=0
CC1(C)C[C@H]2C=C(C=O)[C@]3(C=O)C[C@]3(C)[C@H]2C1,-,-,-,55,0,-,GALR2 blk conf=92;BLA inhib ctr=99
Cc1nc2c(=O)n(C)c(=O)nc-2n(C)n1,96,32,0,100,0,0,GALR2 blk conf=100;BLA inhib ctr=100
CC1CCCCN1C(=O)c1ccc(N2CC3CC(C2)c2cccc(=O)n2C3)c([N+](=O)[O-])c1 (stereo not given),-,-,-,0,0,-,
Cn1cc(C(=O)Cc2ccccc2)c2ccccc21,-,-,-,0,0,-,
c1ccc(-c2nc(N3CCOCC3)s[n+]2-c2ccccc2)cc1,-,-,-,0,0,-,
CCCCCCn1c(O)c(C=NCCN2CCOCC2)c(=O)[nH]c1=O,-,-,-,0,0,-,
OC1(c2ccccc2F)CC2CCC(C1)N2CCN1CCOCC1 (stereo not given),0,0,0,0,0,0,
O=[N+]([O-])c1ccc(C2[C@H]3C(c4ccccc4)=NC4(CCCC4)N23)cc1 (stereo not given in full),-,-,-,0,0,-,
COCCCn1c(N)c(C(=O)OCCOC)c2nc3ccccc3nc21,-,-,-,0,0,-,

# Screening data from PubChem.
